A number with no mark means an inactive call. Records with an inconclusive call do not appear. Entries that show only a call come without a potency. Activity calls are given as the source filed them. Unless noted, calls follow the shape of the dose curve; as a rule, active = well fitted curve in the direction sought with a large enough effect in the repeat runs; inconclusive = weak or mixed curves; inactive = no such curve, though single readings can be large; an effect the other way counts as inactive or inconclusive.
Tests used:
[1] = qHTS assay to identify small molecule antagonists of the estrogen related receptor (ERR) signaling pathway from Tox21 library - cell viability counter screen (AID 1224834); also: nearly all actives have a fitted effect of over 30% in size
Summary of the method: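 Counter screen run in ERR cells (2,000 cells/well): cells pre-incubated 6 h, then treated with compounds for 17.5 h at 37 C. Fluorescence was read 30 min after CellTiter-Fluor addition.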

[2] = target: Luciferin 4-monooxygenase (Photinus pyralis) (UniProt P08659); experiment: qHTS assay to identify small molecule inhibitors of firefly luciferase (AID 1224835); also: series mostly up to about 120 µM; nearly all actives have a fitted effect of over 25% in size
Chain of Luciferin 4-monooxygenase (Photinus pyralis) (P08659 whole entry, looked up): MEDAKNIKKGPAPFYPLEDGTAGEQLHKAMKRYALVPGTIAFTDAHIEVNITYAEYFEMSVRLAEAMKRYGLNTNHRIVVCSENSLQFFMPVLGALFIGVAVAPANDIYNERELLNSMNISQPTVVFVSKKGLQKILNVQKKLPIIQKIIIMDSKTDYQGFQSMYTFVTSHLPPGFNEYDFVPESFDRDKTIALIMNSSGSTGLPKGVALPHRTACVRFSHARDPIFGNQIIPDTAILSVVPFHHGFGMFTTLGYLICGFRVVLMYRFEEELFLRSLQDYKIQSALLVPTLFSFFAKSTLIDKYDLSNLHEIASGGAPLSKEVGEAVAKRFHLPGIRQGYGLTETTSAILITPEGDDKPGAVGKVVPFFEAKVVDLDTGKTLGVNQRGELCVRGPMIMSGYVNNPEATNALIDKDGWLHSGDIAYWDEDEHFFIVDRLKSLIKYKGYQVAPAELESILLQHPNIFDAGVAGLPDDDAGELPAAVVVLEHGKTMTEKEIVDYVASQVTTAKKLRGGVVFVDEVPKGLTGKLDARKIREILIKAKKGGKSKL
Summary of the method: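 Quantitative HTS format; KM concentrations of both substrates. Purified P. pyralis FLuc activity quantified from luminescence images.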

[3] = qHTS assay to identify small molecule agonists of the constitutive androstane receptor (CAR) signaling pathway - cell viability counter screen (AID 1224836); also: series mostly up to about 92 µM; nearly all actives have a fitted effect of over 45% in size
Summary of the method: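 HepG2-CYP2B6-hCAR, 2500 cells/well, 4 h pre-incubation; cpd 15 conc + PK11195 0.75 uM final; 23 h, 37 C/5% CO2; CellTiter-Fluor, fluorescence.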

[4] = qHTS assay to identify small molecule antagonists of the constitutive androstane receptor (CAR) signaling pathway - cell viability counter screen (AID 1224837); also: series mostly up to about 92 µM; nearly all actives have a fitted effect of over 45% in size
Summary of the method: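 CITCO at 50 nM final was added alongside compounds (15 concentrations) to double-stable hCAR/CYP2B6-2.2kb HepG2 cells. Following 23 hr at 37 C, cell viability was quantified by CellTiter-Fluor fluorescence intensity.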

[5] = target: Nuclear receptor subfamily 1 group I member 3 (Homo sapiens) (UniProt Q14994); experiment: qHTS assay to identify small molecule antagonists of the constitutive androstane receptor (CAR) signaling pathway (AID 1224838); also: nearly all actives have a fitted effect of over 40% in size
Chain of Nuclear receptor subfamily 1 group I member 3 (Homo sapiens) (Q14994 whole entry, looked up): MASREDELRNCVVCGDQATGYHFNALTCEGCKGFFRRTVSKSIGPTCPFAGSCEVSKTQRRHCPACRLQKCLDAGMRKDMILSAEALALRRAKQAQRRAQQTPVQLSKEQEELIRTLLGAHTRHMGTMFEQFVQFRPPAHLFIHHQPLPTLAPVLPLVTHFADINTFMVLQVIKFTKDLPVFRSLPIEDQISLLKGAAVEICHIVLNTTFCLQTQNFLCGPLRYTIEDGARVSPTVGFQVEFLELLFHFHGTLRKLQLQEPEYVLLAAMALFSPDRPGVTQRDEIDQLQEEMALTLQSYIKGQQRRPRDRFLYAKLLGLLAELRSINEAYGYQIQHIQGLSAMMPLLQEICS
Summary of the method: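 Inhibition of CITCO-driven (50 nM final) CYP2B6 reporter expression is measured in HepG2 cells stably carrying hCAR. Fifteen compound concentrations are applied for 24 h at 37 C, followed by luciferase luminescence.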

[6] = target: Nuclear receptor subfamily 1 group I member 3 (Homo sapiens) (UniProt Q14994); experiment: qHTS assay to identify small molecule agonists of the constitutive androstane receptor (CAR) signaling pathway (AID 1224839); also: series mostly up to about 92 µM; nearly all actives have a fitted effect of over 15% in size
Summary of the method: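 HepG2-CYP2B6-hCAR cells, 2500/well, 4 h pre-incubation; compounds 15 conc.; PK11195 0.75 uM final; 24 h, 37 C/5% CO2; ONE-Glo luciferase read.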

[7] = qHTS assay to identify small molecule antagonists of the estrogen related receptor signaling pathway with the pleiotropic PPARgamma coactivator (PGC) from Tox21 10K library - cell viability counter screen (AID 1224840; active = well fitted cell-killing curve with a large enough effect in the repeat runs, not every such curve was filed as active; also: nearly all actives have a fitted effect of over 40% in size)
Summary of the method: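 Readout: fluorescence intensity from CellTiter-Fluor after 30 min at 37 C/5% CO2. Preceded by 17.5 h treatment of PGC/ERR cells with DMSO-dissolved compounds, added 6 h post-seeding.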

[8] = target: Thyrotropin receptor (Homo sapiens) (UniProt P16473); experiment: qHTS assay to identify small molecule agonists of the thyroid stimulating hormone receptor (TSHR) signaling pathway (AID 1224843; calls by dose curve; also: nearly all actives have a fitted effect of over 45% in size)
Chain of Thyrotropin receptor (Homo sapiens) (P16473 whole entry, looked up): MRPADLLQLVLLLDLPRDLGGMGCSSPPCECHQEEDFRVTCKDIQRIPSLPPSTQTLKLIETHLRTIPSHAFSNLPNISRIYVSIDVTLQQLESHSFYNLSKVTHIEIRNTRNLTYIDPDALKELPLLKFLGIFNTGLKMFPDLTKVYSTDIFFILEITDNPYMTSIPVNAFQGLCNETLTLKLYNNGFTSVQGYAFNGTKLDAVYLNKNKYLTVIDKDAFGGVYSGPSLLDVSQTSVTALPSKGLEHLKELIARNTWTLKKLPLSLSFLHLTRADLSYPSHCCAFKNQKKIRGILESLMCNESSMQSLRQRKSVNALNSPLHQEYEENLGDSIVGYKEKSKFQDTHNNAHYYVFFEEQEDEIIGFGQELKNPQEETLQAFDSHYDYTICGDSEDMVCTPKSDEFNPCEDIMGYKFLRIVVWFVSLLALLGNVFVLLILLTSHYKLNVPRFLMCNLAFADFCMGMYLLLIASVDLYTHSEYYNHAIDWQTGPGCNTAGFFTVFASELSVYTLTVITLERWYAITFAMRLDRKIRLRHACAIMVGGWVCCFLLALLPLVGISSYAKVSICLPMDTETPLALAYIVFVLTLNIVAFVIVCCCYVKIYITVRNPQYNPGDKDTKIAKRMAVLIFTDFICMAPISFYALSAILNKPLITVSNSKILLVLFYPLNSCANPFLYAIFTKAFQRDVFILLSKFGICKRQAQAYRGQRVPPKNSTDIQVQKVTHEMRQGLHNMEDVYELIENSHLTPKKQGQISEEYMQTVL
Summary of the method: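 Using 15 concentrations per compound in triplicate, cAMP production was monitored in TSHR-HEK293 cells after 30 min compound incubation at RT; HTRF reagents followed, with fluorescence intensity recorded after 1 h.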

[9] = qHTS assay to identify small molecule agonists of the hypoxia (HIF-1) signaling pathway - cell viability counter screen (AID 1224844; calls by dose curve; also: nearly all actives have a fitted effect of over 50% in size)
Summary of the method: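 In this counter screen, HRE-bla ME-180 cell viability after 17 hrs of compound exposure at 37C was read by CellTiter-Glo luminescence, multiplexed with the beta-lactamase reporter measurement.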

[10] = qHTS assay to identify small molecule agonists of H2AX (AID 1224845; active = well fitted activation curve with a large enough effect in the signal ratio in the repeat runs, not every such curve was filed as active; the % refers to the signal ratio)
Summary of the method: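 Wild-type CHO-K1 cells plated overnight, then exposed 3 hr at 37C to compounds at 15 concentrations (0.76% DMSO). Lysed, then HTRF anti-pH2AX(S139)-cryptate/anti-H2AX-d2 detection after 24 hr at room temperature; emissions 665 and 620 nm.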

[11] = qHTS assay to identify small molecule agonists of H2AX - cell viability counter screen (AID 1224847; calls by dose curve; also: top concentration of the series differs between compounds; nearly all actives have a fitted effect of over 30% in size)
Summary of the method: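 Cells plated first: CHO-K1, 1000 per well in 10% FBS medium, incubated overnight at 37C. Then 15-point compound titration added (final DMSO 0.76%) for 3 hr. Finally CellTiter-Glo added and luminescence read.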

[12] = qHTS RealTime-Glo MT Cell Viability Assay in HEK293 cells - 32 hour (AID 1224868); also: top concentration of the series differs between compounds; nearly all actives have a fitted effect of over 50% in size
Summary of the method: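 Tox21 10K qHTS, HEK293, 600 cells/well, RealTime-Glo reagent co-dispensed with cells; 5 h preincubation, compound by pintool, 37 C, luminescence at 0–40 h.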

[13] = A CellTox Green Cytotoxicity Assay to monitor cytotoxicity in HEK293 cells - 0 hour (AID 1224869); also: nearly all actives have a fitted effect of over 50% in size
Summary of the method: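 Real-time, in one plate: 600 HEK293 cells/well with dead-cell DNA dye, pinned compound after 5 h, 37 C incubation over 40 h; viable cells give no appreciable fluorescence.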

[14] = qHTS RealTime-Glo MT Cell Viability Assay in HepG2 cells - 40 hour (AID 1224870); also: nearly all actives have a fitted effect of over 50% in size; also: potency is read from the fitted curve at half-maximal effect
Summary of the method: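 HepG2 cells mixed with RealTime-Glo MT reagents (NanoLuc plus cell-permeant prosubstrate) were seeded at 600 cells/well, incubated 5 h at 37 C/5% CO2, then pinned with compounds in DMSO; nonlytic luminescence tracked viability during 40 h treatment.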

[15] = qHTS assay to identify small molecule agonists of the hypoxia (HIF-1) signaling pathway (AID 1224846; active = well fitted activation curve with a large enough effect in the signal ratio in the repeat runs, not every such curve was filed as active; the % refers to the signal ratio)
Summary of the method: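 ME-180 HRE-bla reporter cells; compounds in DMSO, 17 h at 37C; read-out beta-lactamase via CCF4-AM FRET.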

[16] = qHTS RealTime-Glo MT Cell Viability Assay in HepG2 cells - 24 hour (AID 1224867); also: nearly all actives have a fitted effect of over 50% in size
Summary of the method: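 Cells + NanoLuc/prosubstrate dispensed (600 cells/well) → 5 h at 37 C/5% CO2 → compounds in DMSO transferred → 40 h incubation at 37 C, luminescence read at 0, 8, 16, 24, 32, 40 h.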

[17] = qHTS assay to identify small molecule agonists of the estrogen related receptor signaling pathway with the pleiotropic PPARgamma coactivator (PGC) from Tox21 10K library (AID 1224842); also: nearly all actives have a fitted effect of over 15% in size
Summary of the method: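 PGC/ERR reporter cells (NTP line) were seeded 2,000 per well, rested 6 h at 37 C/5% CO2, then pin-dosed with compounds in DMSO for 18 h at 37 C; luciferase read by One-Glo luminescence after 30 min at room temperature.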

[18] = qHTS assay to identify small molecule antagonists of the estrogen related receptor (ERR) signaling pathway from Tox21 library (AID 1224848); also: nearly all actives have a fitted effect of over 50% in size
Summary of the method: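 Tox21 10K compounds in DMSO tested for ERR pathway antagonism in NTP's ERR cell line; 18 h, 37 C exposure; ONE-Glo luminescence.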

[19] = qHTS assay to identify small molecule agonists of the estrogen related receptor (ERR) signaling pathway from Tox21 library (AID 1224849; calls by dose curve; also: nearly all actives have a fitted effect of over 15% in size)
Summary of the method: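 Luciferase activity in ERR pathway reporter cells served as the agonist readout; exposure lasted 18 h at 37 C, with ONE-Glo detection after 30 min at room temperature.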

Row | Compound | Potency [1] | Potency [2] | outcome [3] | outcome [4] | Potency [5] | Potency [6] | outcome [7] | Potency [8] | Potency [9] | Potency [10] | outcome [11] | Potency [12] | outcome [13] | Potency [14] | outcome [15] | outcome [16] | Potency [17] | Potency [18] | outcome [19]
1 | CC[N+](CC)(CC)CCOc1cccc(OCC[N+](CC)(CC)CC)c1OCC[N+](CC)(CC)CC | inactive | inactive | inactive | inactive | inactive | inactive | inactive | inactive | inactive | inactive | inactive | inactive | inactive | 23.9 µM (active) |  |  |  |  | 
2 | CCN(C=O)CC | inactive | inactive | inactive | inactive | inactive | inactive | inactive | inactive |  | inactive | inactive |  | inactive | inactive | inactive | inactive |  |  | 
3 | O=C(O)Cc1csc(-c2ccc(Cl)cc2)n1 | inactive | inactive | inactive | inactive | inactive | inactive | inactive | inactive | inactive | inactive |  | inactive | inactive |  | inactive | inactive |  |  | 
4 | O=C(O)CCCC[P+](c1ccccc1)(c1ccccc1)c1ccccc1 | inactive | inactive | inactive | inactive | inactive | inactive | inactive |  | inactive |  | inactive | inactive | inactive | inactive | inactive | inactive |  |  | 
5 | C=CCOCC(O)CO (configuration not stated) | inactive | inactive | inactive | inactive | inactive | inactive | inactive | inactive | inactive | inactive |  | inactive | inactive | inactive | inactive |  |  |  | 
6 | CC1OC1C1CCC2(C)OC2C1 (configuration not stated) | inactive | inactive | inactive | inactive | inactive | inactive |  | inactive | inactive |  |  | inactive | inactive |  | inactive | inactive |  |  | 
7 | C=C[Si](OC(C)=O)(OC(C)=O)OC(C)=O | inactive | inactive | inactive | inactive | inactive | inactive | inactive |  | inactive | inactive | inactive | inactive | inactive | inactive | inactive | inactive |  |  | 
8 | OCCc1ccccn1 | inactive | inactive | inactive | inactive | inactive | inactive | inactive |  | inactive | inactive | inactive | inactive | inactive | inactive | inactive |  |  |  | 
9 | C[C@@H]1C[C@H]2[C@@H]3C[C@H](F)C4=CC(=O)C(Cl)=C[C@]4(C)[C@@]3(F)[C@@H](O)C[C@]2(C)[C@@]1(O)C(=O)CO | inactive | inactive | inactive | inactive | inactive | inactive | inactive | inactive |  |  |  | inactive | inactive | inactive | inactive | inactive |  |  | 
10 | CC(C(=O)O)c1cccc(Oc2ccccc2)c1 (configuration not stated) | inactive | inactive | inactive | inactive | inactive | inactive | inactive |  | inactive | inactive |  | inactive | inactive | inactive |  |  |  |  | 
11 | CN(C)[C@@H]1C(=O)C(C(=O)NCN2CCCC2)=C(O)[C@@]2(O)C(=O)C3=C(O)c4c(O)cccc4[C@@](C)(O)C3C[C@@H]12 (some centres not stated) | inactive | inactive | inactive | inactive | inactive | inactive | inactive |  | inactive |  | inactive | inactive | inactive | inactive |  | inactive |  |  | 
12 | O=C(O)CCSCCC(=O)O | inactive | inactive | inactive | inactive | inactive | inactive |  | inactive | inactive | inactive | inactive | inactive | inactive | inactive | inactive | inactive |  |  | 
13 | C[N+]12CCC(CC1)C(OC(=O)C(O)(c1ccccc1)c1ccccc1)C2 (configuration not stated) | inactive | inactive | inactive | inactive | inactive | inactive |  | inactive |  |  | inactive | inactive | inactive | inactive |  |  | inactive | inactive | inactive
14 | CC(C)(C)C(=O)c1ccccc1 | inactive | inactive | inactive | inactive | inactive | inactive | inactive | inactive | inactive | inactive | inactive | inactive | inactive | inactive | inactive |  |  |  | 
15 | CC(=O)Nc1ccc(OCC(O)CNC(C)C)cc1 (configuration not stated) | inactive | inactive | inactive | inactive | inactive | inactive | inactive |  | inactive | inactive |  | inactive | inactive | inactive | inactive | inactive |  |  | 

Source: PubChem BioAssay (Tox21)
